The source of these data is the supplement of paper PMC6555819.

Common to all, as to experiment: PBM binding z-score (relative to random genomic background probes); higher = stronger binding; sequences stand for … in GC…GCGATTGACAGCGTAGAATGAAGG
Test [1] deals with FXR:RXRa (NR concentration 270 nM, RXRa partner concentration 90 nM). Summed up:
(§1)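 Scanned fluorescence from custom Agilent 4×180K protein-binding microarrays was regression-normalized. Binding z-scores use random background probes as reference. Ligand-free nuclear receptor dimers were incubated on the arrays for 1 h and detected with antibodies against each partner (one per run).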

The test system of test [2] is LXRa:RXRa (NR concentration 270 nM, RXRa partner concentration 90 nM). A digest of the protocol: as §1
In test [3] the test system is LXRa homodimer (NR concentration 270 nM). A digest of the protocol: as §1
Test [4] relates to LXRb:RXRa (NR concentration 270 nM, RXRa partner concentration 90 nM). Summed up: as §1
The test system of test [5] is LXRb homodimer (NR concentration 270 nM). Summed up:
as §1

Test [6] concerns PPARa:RXRa (NR concentration 270 nM, RXRa partner concentration 90 nM). Summed up:
as §1

For test [7], the system named is PPARg:RXRa (NR concentration 180 nM, RXRa partner concentration 90 nM). A digest of the protocol:
as §1

Test [8] has as its system PPARg:RXRa 270nM:90nM, anti-RXR (NR concentration 270 nM, RXRa partner concentration 90 nM). A digest of the protocol:
as §1

In test [9] the test system is PPARg:RXRa 30nM:10nM, anti-RXR (NR concentration 30 nM, RXRa partner concentration 10 nM). Summed up: as §1
The subject of test [10] is PPARg:RXRa 90nM:30nM, anti-RXR (NR concentration 90 nM, RXRa partner concentration 30 nM). Summed up:
as §1

Test [11] concerns PPARg:RXRa DBDmut IVT, anti-RXR (DBD mutation: RXRa K156A/R161A, NR concentration 270 nM, RXRa partner concentration 90 nM). Summed up:
as §1

In test [12] the test system is PPARg:RXRa IVT, anti-PPARg (NR concentration 270 nM, RXRa partner concentration 90 nM). A digest of the protocol: as §1
The test system of test [13] is PPARg DBDmut:RXRa IVT, anti-PPARg (DBD mutation: PPARg1 K132A/R137A, NR concentration 270 nM, RXRa partner concentration 90 nM). A digest of the protocol:
as §1

Test [14] has as its system PPARg DBDmut IVT, anti-PPARg (DBD mutation: PPARg1 K132A/R137A, NR concentration 270 nM). A digest of the protocol:
as §1

Test [15] relates to PPARg homodimer (NR concentration 180 nM). A digest of the protocol:
as §1

Test [16] concerns PXR:RXRa (NR concentration 270 nM, RXRa partner concentration 90 nM). Summed up:
as §1

Test [17] relates to PXR homodimer (NR concentration 270 nM). Summed up: as §1
The subject of test [18] is RARa:RXR (NR concentration 270 nM, RXRa partner concentration 90 nM). Summed up:
as §1

The test system of test [19] is RARa homodimer (NR concentration 270 nM). Summed up: as §1
In test [20] the test system is RARb:RXRa (NR concentration 270 nM, RXRa partner concentration 90 nM). Summed up:
as §1

Consider CTCGAAAGGTCCTGCTCAGGTGAGTATACCAAAC, for which the PBM binding z-score is 0.485 in test [1]; 0.0121 in test [2]; -0.23 in [3]; 0.151 in test [4]; -0.603 in [5]; 0.515 in test [6]. In addition, the PBM binding z-score in test [7] is -0.342; in test [8], 0.119; in [9], -0.0279; in test [10], -0.0509; in test [11], -0.108; in test [12], 0.189. Besides, the PBM binding z-score in [13] was 0.172; in test [14], -0.54; in [15], -0.47; in test [16] it was -0.11; in test [17], -0.684; in test [18], 0.631. Also, the PBM binding z-score in test [19] was -0.103; in [20], 1.06.
For the sequence ACAGACAGGTGAGTGCAGGTAACTCAGCTGGACG, the PBM binding z-score in test [1] was 0.0345; in test [2], -0.289; in test [3], -0.365; in test [4] it was -0.549; in test [5] it was -1.06; in test [6] it was -0.0295. Also, the PBM binding z-score in test [7] was 0.62; in test [8], -0.199; in test [9], -0.134; in test [10] it was -0.571; in test [11], 0.771; in test [12], 1.05. The PBM binding z-score in [13] is 0.0571; in test [14] it was -0.297; in test [15] it was -0.465; in test [16], -0.0581; in test [17], -0.0579; in test [18], -0.416. For the same sequence, the results for the PBM binding z-score in test [19] and in [20] were -0.183 and 0.35, respectively.
Take TCATATAGGTAAATGCTAGGAGAAAGTCCGATCT: the PBM binding z-score in test [1] came out at 0.665; in test [2], 0.615; in test [3], 0.0582; in test [4], 0.346; in test [5], 0.0208; in test [6] it was 0.892. In addition, the PBM binding z-score in [7] was found to be 0.807; in test [8], 2.25; in test [9] it was 3.95; in test [10], 3.15; in test [11] it was 3.74; in [12], 1.59. Moreover, the PBM binding z-score came to 1.52 in test [13]; 1.09 in test [14]; 0.813 in [15]; 0.458 in [16]; 0.215 in [17]; 0.385 in [18]. Further, the PBM binding z-score is 0.843 in test [19] and 0.136 in test [20].
TCTGCTAGTTCAACGATGGTCAGCTAATCTGCTA: the PBM binding z-score in test [1] is 0.141; in test [2] it was 0.175; in test [3] it was -0.555; in [4], -0.303; in test [5] it was -0.648; in [6] it was 0.264. For the same sequence, the PBM binding z-score in test [7] was -0.456; in test [8], 0.558; in test [9], 1.26; in [10], 0.99; in test [11], 0.463; in test [12], -0.112. Further, the PBM binding z-score in test [13] was -0.479; in test [14] it was -0.339; in [15], -1.27; in test [16] it was 0.51; in test [17], -0.0476; in [18], 0.475. Also, the PBM binding z-score is -1.49 in test [19] and 1.55 in [20].
Consider CCTTACGGGTCAAGGTTACAGCACGGGTGGTACG, for which the PBM binding z-score is 5.94 in [1]; 3.96 in [2]; 0.209 in test [3]; 2.99 in test [4]; -0.186 in [5]; 5.24 in test [6]. Besides, the PBM binding z-score came out at 5.13 in test [7]; 5.27 in test [8]; 2.14 in test [9]; 3.87 in test [10]; 2.05 in test [11]; 3.96 in test [12]. Besides, the PBM binding z-score in test [13] is 0.601; in test [14], -0.0526; in test [15] it was 1.7; in test [16] it was 3.4; in test [17], -0.0469; in test [18] it was 4.47. Moreover, the PBM binding z-score in test [19] is 0.176; in [20], 4.45.
Consider GCTTGTAGATCAATGTTAAGAAAGACTAAGCTAA, for which the PBM binding z-score was -0.421 in test [1]; -0.43 in test [2]; -0.434 in test [3]; -0.517 in test [4]; -0.377 in [5]; -0.584 in test [6]. Also, the PBM binding z-score in test [7] was -0.00589; in test [8], -0.385; in [9], -0.425; in test [10], -0.416; in test [11] it was 1.38; in test [12], 0.377. For the same sequence, the PBM binding z-score in [13] is -0.235; in test [14], 0.113; in test [15] it was -0.551; in test [16] it was -0.629; in test [17], -0.348; in [18], -0.432. The PBM binding z-score in test [19] is -0.306; in test [20] it was -0.399.
With CAACCTAGGTCAAGAGGTCAAAGTCCGCTTCCCG, the PBM binding z-score in test [1] was 6.93; in test [2] it was 6.34; in test [3], 6.16; in [4], 5.73; in [5], 1.82; in test [6] it was 5.97. Besides, the PBM binding z-score in test [7] amounted to 7.35; in test [8] it was 6.76; in [9], 3.67; in [10], 5.86; in [11], 4.75; in test [12], 5.45. In addition, the PBM binding z-score in test [13] was 0.0311; in test [14], -0.16; in test [15] it was 5.72; in [16], 6.26; in test [17] it was 2.37; in test [18], 7.74. Moreover, the PBM binding z-score stood at 2.15 in test [19] and 5.42 in test [20].
